# Measured values reported in PubChem BioAssay AID686959 (The Scripps Research Institute Molecular Screening Center, 2013).
# The source made the active and inactive calls. No cut-off is given here; in the data, nearly all actives have IC50 up to about 8.1 µM.
# Experiment: binders of r(CAG) RNA repeats, dose response, biochemical, fluorescence (AID 686959)
# Conditions: r(CAG) RNA repeat binding
row,Structure (SMILES),IC50
1,O=C(N/N=C/c1c(O)n(CCC2=CCCCC2)c(=S)[nH]c1=O)c1ccccc1,2.04 µM (active)
2,CC/C(=N\NC(=O)c1ccccc1O)c1c(O)n(C2CCCCC2)c(=O)[nH]c1=O,0.452 µM (active)
3,C/C(=N\NC(=O)c1ccccc1O)c1c(O)n(C2CCCCC2)c(=O)[nH]c1=O,0.45 µM (active)
